Among the data in PubChem BioAssay (NCI) are growth values, retold here.

The structures appear in SMILES notation. “And” between values parts separate entries of the source, which are not always exact repeats. Equal entries are not always repeated. About 83,000 compounds went through this panel and 20% of them were active in at least one assay; those are over-represented in the sample as a whole.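 A percent growth of 40 corresponds to 60% growth inhibition; 0 means no net growth; -100 means all cells died. Active threshold: below 10.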 The source made the active and inactive calls.

The subject of this assay is MDA-MB-468 breast. Kind of assay: NCI-60 one-dose screen, 48 h (100 = growth as untreated, 0 = no growth, -100 = all killed). To be noted: 10 µM unless noted.
Turning to `Oc1cccc(-c2nc(N3CCOCC3)c3c4c(sc3n2)CCCC4)c1`, the growth is 46.1% (inactive).

`S=CN1CCCCC1`: the growth was 93% (inactive). In the case of `COc1ccccc1CNCCCN1C(=O)c2ccc3c4c(ccc(c24)C1=O)C(=O)N(CCCN)C3=O`, the growth was -88.1% (active).

In the case of `COc1ccc(/C=C/C(c2cc(OC)c(OC)c(OC)c2)n2cncn2)cc1` (centres undefined), the growth was 40.9% (inactive). As to `CN(C)c1ccc(/C=c2\s/c(=C\C(=O)C(C)(C)C)[nH]c2=O)cc1`, the growth is 109% (inactive).

For the compound `NC(=O)c1n[nH]n2c1nc(=O)c1c3c(sc12)CCCC3`, the growth is 120% (inactive).

Take `CC1(C)C(N)=Nc2cc(OCCCCN3Cc4ccccc4C3)c(OCC3CC3)cc21`: the growth was 42.2% (inactive).

`COc1cccc(-c2nc3occn3c2-c2ccnc(NCCCNS(=O)(=O)c3ccc(C(F)(F)F)cc3)n2)c1`: the growth was 81.6% (inactive). Take `C=CCN(/C=C/CN(CC=C)CC=C)CC=C`: the growth was 99.3% (inactive). With `COc1ccc(COC=O)cc1`, the growth is 114% (inactive). For `O=[N+]([O-])c1ccc(/C=N\NC(=S)Nc2ccc(F)cc2)cc1`, the growth was 104% (inactive) and 101% (inactive). With `COC(=O)[C@]12CC[C@@H](C)[C@H](C)[C@@H]1C1=CC[C@@H]3[C@@]4(C)C(C=O)=C[C@@](C)(COC(=O)c5ccco5)[C@@H]4C(=O)C[C@@]3(C)[C@]1(C)CC2` the figure was 9.8% (active).

Take `CC[N+](CC)=c1sc2c(s1)C(c1ccc(Cl)cc1)Oc1ccc(Cl)cc1-2` (centres undefined): the growth was -4.17% (active). `C/C(=C(/C)C1CC1CCNC1CCC(NC(=O)OC(C)(C)C)CC1)c1ccccc1` (centres undefined): the growth is 35.3% (inactive).
